Results: PubChem BioAssay (NCATS)
Records with an inconclusive call do not appear. The source made the active and inactive calls. Calls come from the whole dose curve; as a rule, active = well fitted curve in the direction sought with a large enough effect; inconclusive = small, poorly fitted or top-dose-only effect, or another doubt; inactive = no such curve, though single readings can be large; an effect the other way counts as inactive or inconclusive.

Assays:
[1] = target: Cytochrome P450 3A4 (Homo sapiens) (UniProt P08684); assay: qHTS Assay for Inhibitors and Substrates of Cytochrome P450 3A4 (AID 884); note: series mostly up to about 57 µM; nearly all actives have a fitted effect of over 50% in size
Summary of the method: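 Luminescent readout of luciferin produced by CYP3A4 (20 nM) dealkylation of Luciferin-PPXE, 25 uM (its KM). NADPH-driven reaction ran 60 min at RT after 10 min compound preincubation; data scaled to 57 uM ketoconazole as 100% inhibition.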

[2] = MultiTox-Fluor Cytotoxicity Assay - LYMP1-001 - Dead Cells (AID 946)
Summary of the method: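 LYMP1-001 lymphoblastoid cells (2500/well) treated 16 h at 37 C. Dead-cell protease cleavage of bis-AAF-R110 read at Ex/Em 485/520. Normalized to DMSO and 15 uM tetraoctylammonium bromide; AC50 from Hill fits.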

[3] = MultiTox-Fluor Cytotoxicity Assay - LYMP1-001 - Live Cells (AID 947)
[4] = MultiTox-Fluor Cytotoxicity Assay - LYMP1-003 - Dead Cells (AID 961); note: nearly all actives have a fitted effect of over 70% in size
Summary of the method: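 LYMP1-003 human lymphoblastoid cells (2500/well) exposed to compound 16 h at 37 C in complete medium; dead-cell protease read with bis-AAF-R110 fluorescence (Ex/Em 485/520) after 60 min at room temperature. Normalized to DMSO and 15 uM tetraoctylammonium bromide; AC50 from Hill fit.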

[5] = MultiTox-Fluor Cytotoxicity Assay - LYMP1-003 - Live Cells (AID 962);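 note: cytotoxic hits lower the live-cell protease signal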
Summary of the method: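 Acute cytotoxicity is scored as a drop in live-cell protease activity in human lymphoblastoid LYMP1-003 cells after 16 hr compound exposure at 37 C. AC50 values come from Hill-equation modelling of concentration-response data.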

[6] = Cell Viability - LYMP1-003 - Assay at 24 hr (AID 963)
Summary of the method: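 Cytotoxicity is scored as a concentration-dependent fall in ATP-linked luciferase signal in human lymphoblastoid LYMP1-003 cells treated 24 hr at 37 C in complete culture medium.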

[7] = Cell Viability - LYMP1-003 - Assay at 40 hr (AID 964); note: series mostly up to about 92 µM; nearly all actives have a fitted effect of over 60% in size
Summary of the method: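 Luminescent ATP signal (CellTiter-Glo) served as the viability read-out after 40 hr compound treatment of human lymphoblastoid LYMP1-003 cells at 37 C. Decreases in ATP were fitted with the Hill equation to give AC50.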

[8] = Cell Viability - LYMP2-004 (AID 966); note: nearly all actives have a fitted effect of over 65% in size
Summary of the method: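 qHTS cytotoxicity: human lymphoblastoid line, 24 hr compound treatment, 37 C, complete medium. Viability read as cellular ATP via luciferase luminescence; tetraoctylammonium bromide served as positive control.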

[9] = Cell Viability - LYMP2-005 (AID 967); note: series mostly up to about 92 µM
Summary of the method: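 qHTS viability screen in LYMP2-005 cells: 24 h at 37 C with compound, ATP luminescence via CellTiter-Glo, AC50 from Hill curves.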

[10] = Cell Viability - LYMP2-009 (AID 968); note: series mostly up to about 92 µM; nearly all actives have a fitted effect of over 55% in size
[11] = Cell Viability - LYMP2-011 (AID 969); note: nearly all actives have a fitted effect of over 60% in size
Summary of the method: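 In this qHTS cytotoxicity format, compounds are tested across concentrations on human lymphoblastoid cells in complete medium for 24 hours at 37 C. Viability is taken as cellular ATP measured by luciferase luminescence.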

[12] = Cell Viability - LYMP2-013 (AID 970); note: series mostly up to about 92 µM; nearly all actives have a fitted effect of over 55% in size
Summary of the method: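 Cytotoxicity is scored as a concentration-dependent drop in intracellular ATP in human lymphoblastoid cells after 24 hr compound exposure at 37 C. ATP is quantified by luciferase luminescence, and AC50 values come from Hill-equation modeling.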

[13] = Cell Viability - LYMP2-015 (AID 971); note: nearly all actives have a fitted effect of over 55% in size
Summary of the method: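 Cells are seeded at 2500 per well and incubated 5 hr at 37 C. Compounds are added across a concentration series for 24 hr at 37 C. CellTiter-Glo is added, and luminescence is read after 30 min at room temperature.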

[14] = Cell Viability - LYMP2-017 (AID 972); note: series mostly up to about 92 µM; nearly all actives have a fitted effect of over 55% in size
Summary of the method: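 Cytotoxicity is scored as a concentration-dependent drop in cellular ATP in a human lymphoblastoid line after 24 hr treatment at 37 C. Values are AC50s from Hill-equation modelling.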

[15] = Cell Viability - LYMP2-023 (AID 975)
Summary of the method: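 Steps: seed 2500 human lymphoblastoid cells per well, incubate 5 hr at 37 C, add compound for 24 hr at 37 C, add CellTiter-Glo, hold 30 min at room temperature, read luminescence. AC50 derived by Hill modelling.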

[16] = Cell Viability - LYMP2-025 (AID 976); note: series mostly up to about 92 µM
Summary of the method: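 Acute cytotoxicity is scored as a concentration-dependent fall in intracellular ATP, measured by luciferase luminescence, in human lymphoblastoid LYMP2-025 cells exposed to compound for 24 hours at 37 C. AC50 values come from standard Hill fits.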

[17] = Cell Viability - LYMP2-002 (AID 977);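 note: series mostly up to about 92 µM; compound exposure lasted 24 h at 37 °C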
Summary of the method: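 In this qHTS viability screen, 2500 human lymphoblastoid cells per well receive compound for 24 hr at 37 C, and luciferase-based ATP luminescence gives the viability signal. Tetraoctylammonium bromide serves as positive control.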

[18] = Cell Viability - LYMP2-006 (AID 978); note: series mostly up to about 92 µM; nearly all actives have a fitted effect of over 60% in size
Summary of the method: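 Concentration-dependent loss of intracellular ATP in a human lymphoblastoid line after 24 hr treatment at 37 C was measured by CellTiter-Glo luminescence, with AC50 values obtained from standard Hill-equation modelling.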

[19] = Cell Viability - LYMP2-008 (AID 980); note: nearly all actives have a fitted effect of over 60% in size
Summary of the method: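 Cells seeded at 2500/well and rested 5 hr at 37 C; compounds added over a concentration range and incubated 24 hr at 37 C; CellTiter-Glo added, 30 min at room temperature; luminescence read and AC50 fitted with Hill model.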

[20] = Cell Viability - LYMP2-010 (AID 981); note: nearly all actives have a fitted effect of over 55% in size
Summary of the method: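 Steps: seed 2500 LYMP2-010 cells per well; incubate 5 hr at 37 C; add compound; incubate 24 hr at 37 C; add CellTiter-Glo, wait 30 min at room temperature; read luminescence. Concentration-response fitted to Hill equation for AC50.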

Measured: Potency

Chain of Cytochrome P450 3A4 (Homo sapiens) (P08684 whole entry, looked up): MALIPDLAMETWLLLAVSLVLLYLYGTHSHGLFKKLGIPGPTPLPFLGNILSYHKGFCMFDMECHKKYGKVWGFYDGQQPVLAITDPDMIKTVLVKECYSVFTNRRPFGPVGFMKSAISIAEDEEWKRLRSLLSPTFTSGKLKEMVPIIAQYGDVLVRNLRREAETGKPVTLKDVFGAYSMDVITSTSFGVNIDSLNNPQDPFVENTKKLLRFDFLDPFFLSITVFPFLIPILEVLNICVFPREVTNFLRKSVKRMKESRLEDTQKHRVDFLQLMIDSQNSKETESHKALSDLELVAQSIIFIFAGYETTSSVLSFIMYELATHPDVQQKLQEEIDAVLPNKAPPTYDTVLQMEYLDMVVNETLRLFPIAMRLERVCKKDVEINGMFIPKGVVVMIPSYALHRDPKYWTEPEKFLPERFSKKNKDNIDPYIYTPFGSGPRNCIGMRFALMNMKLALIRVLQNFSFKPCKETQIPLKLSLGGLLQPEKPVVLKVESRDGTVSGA

O=C(O)c1cc(N=Nc2ccc([N+](=O)[O-])cc2)ccc1O
inactive: all assays above
